According to the supplement of paper PMC4962491:
± gives the standard deviation of the averaged measurements.

tested on: FaDu; test: mitochondrial oxygen consumption rate normalised to cell number, Z score vs plate DMSO wells; higher = higher oxygen consumption (negative = OCR reduction); conditions: 0.08 µM; treatment time 24 h; assay medium: 5 mM glucose, 5 mM pyruvate, 4 mM glutamine
Protocol: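 Secondary screen: FaDu cells were incubated 24 h with the top 130 primary hits at 0.08, 0.4, 2 or 10 uM. Mitochondrial-specific OCR (basal minus antimycin A) was measured on a Seahorse XF96 in medium with 5 mM glucose, 5 mM pyruvate and 4 mM glutamine and normalised to Hoechst cell number. OCR score = (OCR - mean of plate DMSO wells) / SD of plate DMSO wells. Three repeats.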
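Note: compound exposure in DMEM (4 mM L-glutamine, 5 mM glucose), antimycin A injected at 2 µM after the basal reading and its residual OCR subtracted from basal.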

Compound	mitochondrial oxygen consumption rate normalised
CCc1c2c(nc3ccc(OC(=O)N4CCC(N5CCCCC5)CC4)cc13)-c1cc3c(c(=O)n1C2)COC(=O)[C@]3(O)CC	0.871 ± 0.77
O=C(Nc1ccc([N+](=O)[O-])cc1Cl)c1cc(Cl)ccc1O	-1.26 ± 1.4
C[n+]1c2cc(N)ccc2cc2ccc(N)cc21	0.662 ± 0.73
COc1cccc2c1C(=O)c1c(O)c3c(c(O)c1C2=O)C[C@@](O)(C(=O)CO)C[C@@H]3O[C@H]1C[C@H](N)[C@@H](O)[C@H](C)O1	-0.0709 ± 0.37
Cc1cc(=O)[nH]c(=S)[nH]1	-1.18 ± 0.93
Cc1cc(N)c2ccccc2[n+]1CCCCCCCCCC[n+]1c(C)cc(N)c2ccccc21	0.324 ± 0.65
c1ccc2c(c1)CCCC2C1=NCCN1 (stereo not drawn)	-1.42 ± 2.7
CC(COc1ccccc1)NC(C)C(O)c1ccc(O)cc1 (stereo not drawn)	0.276 ± 1.4
N=C(N)NC(=N)NCCc1ccccc1	0.684 ± 1.6
CC(C(O)c1ccc(O)cc1)N1CCC(Cc2ccccc2)CC1 (stereo not drawn)	0.382 ± 1.5
COc1cc(O)c(C(=O)c2ccccc2)cc1S(=O)(=O)O	0.104 ± 1.6
Nc1nc(Cl)nc2c1ncn2[C@H]1C[C@H](O)[C@@H](CO)O1 [Cladribine]	0.0971 ± 0.62
CN(C)CCCN1c2ccccc2CCc2ccccc21	-0.638 ± 1.5
COc1ccc2cc3[n+](cc2c1OC)CCc1cc2c(cc1-3)OCO2	-0.246 ± 0.98
Clc1ccc(COC(Cn2ccnc2)c2ccc(Cl)cc2Cl)cc1 (stereo not drawn)	0.524 ± 0.89
C[C@]12CC[C@@H]3c4ccc(O)cc4CC[C@H]3[C@@H]1CC[C@@H]2OC(=O)CCC1CCCC1	0.0173 ± 1.4
Oc1c(Cl)cc(Cl)c(Cl)c1Cc1c(O)c(Cl)cc(Cl)c1Cl	-0.831 ± 1.9
NS(=O)(=O)c1cc2c(cc1Cl)N=CNS2(=O)=O	-0.245 ± 2.1
CC(C)NCC(O)COc1ccc(CC(N)=O)cc1 (stereo not drawn)	0.23 ± 1.7
CCCCC(CC)CN1CN(CC(CC)CCCC)CC(C)(N)C1 (stereo not drawn)	1.53 ± 1.5
CN(C)C(=O)C(CCN1CCC(O)(c2ccc(Cl)cc2)CC1)(c1ccccc1)c1ccccc1	0.831 ± 1.1
CO[C@@]12[C@H](COC(N)=O)C3=C(C(=O)C(C)=C(N)C3=O)N1C[C@@H]1N[C@@H]12	-0.603 ± 0.39
S=c1[nH]cnc2nc[nH]c12	0.147 ± 1.5
CCOC(=O)CCC(=O)O[C@H]1[C@H](O[C@@H]2[C@@H](C)[C@H](O[C@H]3C[C@@](C)(OC)[C@@H](O)[C@H](C)O3)[C@@H](C)C(=O)O[C@H](CC)[C@@](C)(O)[C@H](O)[C@@H](C)C(=O)[C@H](C)C[C@@]2(C)O)O[C@H](C)C[C@@H]1N(C)C	-0.00592 ± 1.6
CCc1cc(Cl)c(OC)c(C(=O)NC[C@@H]2CCCN2CC)c1O	0.346 ± 0.99
COc1c2occc2cc2ccc(=O)oc12	-0.411 ± 1.2
C[n+]1cc2c3c(ccc2c2ccc4cc5c(cc4c21)OCO5)OCO3	0.385 ± 0.96
CN1[C@@H]2CC[C@H]1C[C@@H](OC(=O)c1c[nH]c3ccccc13)C2	0.168 ± 1.4
